Laboratory results from the supplement of paper PMC6411743.
± gives the standard deviation of the averaged measurements. Targets with the largest changes are over-represented here; the source holds about 5,400 in all.

Compound: Nc1nc2c(ncn2[C@@H]2O[C@H](COP(=O)(O)OP(=O)(O)OP(=O)(O)O)[C@@H](O)[C@H]2O)c(=O)[nH]1 [guanosine triphosphate]
Experiment: NP40-soluble protein abundance relative to vehicle (solubility fold change) (ratio); higher = more soluble protein in presence of GTP
Description: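 Solubility proteome profiling in Jurkat crude lysate. Lysate was treated with Mg-GTP (0.1-10 mM) for 10 min at room temperature and 3 min at 37 °C, then solubilised with 0.8% NP40 and benzonase, followed by ultracentrifugation. Proteins were quantified by TMT10 LC-MS/MS; the value is the NP40-soluble abundance relative to the NP40-processed vehicle, from 3 independent experiments.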

Target: PUS7 (UniProt Q96PZ0)
Sequence of UniProt Q96PZ0 (Q96PZ0 whole entry): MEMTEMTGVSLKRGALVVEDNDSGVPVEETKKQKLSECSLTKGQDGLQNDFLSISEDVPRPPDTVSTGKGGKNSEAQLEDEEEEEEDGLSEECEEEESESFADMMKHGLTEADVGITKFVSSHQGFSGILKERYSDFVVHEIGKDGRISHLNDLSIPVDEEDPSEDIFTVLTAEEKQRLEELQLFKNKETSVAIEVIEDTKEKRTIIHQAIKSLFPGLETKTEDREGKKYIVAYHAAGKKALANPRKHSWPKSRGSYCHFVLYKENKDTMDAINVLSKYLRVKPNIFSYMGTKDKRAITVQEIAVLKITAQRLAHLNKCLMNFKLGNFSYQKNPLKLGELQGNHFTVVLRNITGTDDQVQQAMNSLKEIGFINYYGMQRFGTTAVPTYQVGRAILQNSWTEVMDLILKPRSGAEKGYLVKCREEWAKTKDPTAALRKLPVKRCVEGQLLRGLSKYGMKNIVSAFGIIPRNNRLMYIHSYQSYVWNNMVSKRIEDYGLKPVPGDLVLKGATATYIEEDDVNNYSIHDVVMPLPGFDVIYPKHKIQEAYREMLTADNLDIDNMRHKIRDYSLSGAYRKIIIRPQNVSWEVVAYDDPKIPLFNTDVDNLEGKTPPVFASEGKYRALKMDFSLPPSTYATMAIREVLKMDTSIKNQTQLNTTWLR
- NP40-soluble protein abundance (concentration: 0.1mM): 0.992 ± 0.013
- NP40-soluble protein abundance (concentration: 0.5mM): 0.992 ± 0.016
- NP40-soluble protein abundance (concentration: 1mM): 0.944 ± 0.046
- NP40-soluble protein abundance (concentration: 2mM): 0.944 ± 0.029
- NP40-soluble protein abundance (concentration: 4mM): 0.907 ± 0.053
- NP40-soluble protein abundance (concentration: 6mM): 0.917 ± 0.022
- NP40-soluble protein abundance (concentration: 8mM): 0.889 ± 0.038
- NP40-soluble protein abundance (concentration: 10mM): 0.892 ± 0.059

Target: TMOD3 (UniProt Q9NYL9)
Sequence of UniProt Q9NYL9 (Q9NYL9 whole entry): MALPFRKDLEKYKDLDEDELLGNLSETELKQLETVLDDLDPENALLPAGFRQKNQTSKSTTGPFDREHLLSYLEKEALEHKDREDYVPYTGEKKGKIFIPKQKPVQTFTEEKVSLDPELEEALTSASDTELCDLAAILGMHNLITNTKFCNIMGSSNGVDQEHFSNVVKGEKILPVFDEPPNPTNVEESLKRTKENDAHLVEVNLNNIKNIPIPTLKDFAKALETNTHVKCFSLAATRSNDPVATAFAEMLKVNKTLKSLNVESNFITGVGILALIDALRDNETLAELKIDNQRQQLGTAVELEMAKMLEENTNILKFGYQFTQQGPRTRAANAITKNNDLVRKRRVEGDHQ
- NP40-soluble protein abundance (concentration: 0.1mM): 0.878 ± 0.033
- NP40-soluble protein abundance (concentration: 0.5mM): 0.855 ± 0.044
- NP40-soluble protein abundance (concentration: 1mM): 1.03 ± 0.039
- NP40-soluble protein abundance (concentration: 2mM): 1.01 ± 0.029
- NP40-soluble protein abundance (concentration: 4mM): 1.02 ± 0.019
- NP40-soluble protein abundance (concentration: 6mM): 1.02 ± 0.026
- NP40-soluble protein abundance (concentration: 8mM): 1 ± 0.048
- NP40-soluble protein abundance (concentration: 10mM): 1.08 ± 0.04

Target: SAMM50 (UniProt Q9Y512)
Sequence of UniProt Q9Y512 (Q9Y512 whole entry): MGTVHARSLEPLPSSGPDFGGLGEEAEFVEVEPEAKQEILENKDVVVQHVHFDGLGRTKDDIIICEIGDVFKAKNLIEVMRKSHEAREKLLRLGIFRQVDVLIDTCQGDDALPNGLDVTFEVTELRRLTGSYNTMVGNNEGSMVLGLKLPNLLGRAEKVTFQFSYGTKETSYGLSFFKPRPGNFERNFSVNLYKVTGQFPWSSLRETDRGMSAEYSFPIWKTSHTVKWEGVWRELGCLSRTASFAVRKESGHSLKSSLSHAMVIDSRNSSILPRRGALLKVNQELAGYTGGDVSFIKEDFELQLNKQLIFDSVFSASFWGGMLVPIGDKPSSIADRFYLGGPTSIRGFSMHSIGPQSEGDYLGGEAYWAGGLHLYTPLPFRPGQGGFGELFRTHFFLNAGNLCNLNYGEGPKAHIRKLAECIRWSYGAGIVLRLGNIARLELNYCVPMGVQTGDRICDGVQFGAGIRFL
- NP40-soluble protein abundance (concentration: 0.1mM): 1.13 ± 0.15
- NP40-soluble protein abundance (concentration: 0.5mM): 1.18 ± 0.19
- NP40-soluble protein abundance (concentration: 1mM): 0.999 ± 0.1
- NP40-soluble protein abundance (concentration: 2mM): 1.13 ± 0.29
- NP40-soluble protein abundance (concentration: 4mM): 1.11 ± 0.19
- NP40-soluble protein abundance (concentration: 6mM): 1.1 ± 0.22
- NP40-soluble protein abundance (concentration: 8mM): 0.985 ± 0.098
- NP40-soluble protein abundance (concentration: 10mM): 0.949 ± 0.17

Target: UniProt Q9NQS7|Q9NQS7-2
Sequence (Q9NQS7 whole entry): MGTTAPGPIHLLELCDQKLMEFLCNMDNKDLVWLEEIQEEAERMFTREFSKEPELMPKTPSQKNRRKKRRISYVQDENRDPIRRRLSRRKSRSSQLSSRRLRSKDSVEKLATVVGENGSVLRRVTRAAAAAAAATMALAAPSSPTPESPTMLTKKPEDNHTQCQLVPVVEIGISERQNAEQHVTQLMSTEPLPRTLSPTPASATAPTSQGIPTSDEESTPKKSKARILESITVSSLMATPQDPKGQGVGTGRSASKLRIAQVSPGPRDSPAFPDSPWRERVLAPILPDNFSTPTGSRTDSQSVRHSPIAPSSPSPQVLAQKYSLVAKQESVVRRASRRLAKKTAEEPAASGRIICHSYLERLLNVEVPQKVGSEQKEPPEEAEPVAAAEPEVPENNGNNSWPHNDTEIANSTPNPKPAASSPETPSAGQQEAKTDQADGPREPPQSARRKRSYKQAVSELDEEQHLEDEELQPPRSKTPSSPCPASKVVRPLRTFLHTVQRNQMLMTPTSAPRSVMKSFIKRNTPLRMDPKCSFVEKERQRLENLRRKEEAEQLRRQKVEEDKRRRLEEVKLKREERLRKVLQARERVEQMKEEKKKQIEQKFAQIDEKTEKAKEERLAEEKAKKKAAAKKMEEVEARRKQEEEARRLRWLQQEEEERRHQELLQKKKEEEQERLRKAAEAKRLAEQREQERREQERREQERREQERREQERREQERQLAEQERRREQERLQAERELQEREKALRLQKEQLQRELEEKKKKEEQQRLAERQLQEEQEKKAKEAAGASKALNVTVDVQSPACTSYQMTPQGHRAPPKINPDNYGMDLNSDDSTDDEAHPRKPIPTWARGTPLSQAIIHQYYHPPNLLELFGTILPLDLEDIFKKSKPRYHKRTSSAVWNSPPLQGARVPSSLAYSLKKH
- NP40-soluble protein abundance (concentration: 0.1mM): 1.16 ± 0.11
- NP40-soluble protein abundance (concentration: 0.5mM): 1.2 ± 0.24
- NP40-soluble protein abundance (concentration: 1mM): 1.31 ± 0.089
- NP40-soluble protein abundance (concentration: 2mM): 1.28 ± 0.14
- NP40-soluble protein abundance (concentration: 4mM): 1.49 ± 0.21
- NP40-soluble protein abundance (concentration: 6mM): 1.6 ± 0.17
- NP40-soluble protein abundance (concentration: 8mM): 1.72 ± 0.11
- NP40-soluble protein abundance (concentration: 10mM): 1.97 ± 0.29

Target: UniProt Q9UKA9|Q9UKA9-4
Sequence (Q9UKA9 whole entry): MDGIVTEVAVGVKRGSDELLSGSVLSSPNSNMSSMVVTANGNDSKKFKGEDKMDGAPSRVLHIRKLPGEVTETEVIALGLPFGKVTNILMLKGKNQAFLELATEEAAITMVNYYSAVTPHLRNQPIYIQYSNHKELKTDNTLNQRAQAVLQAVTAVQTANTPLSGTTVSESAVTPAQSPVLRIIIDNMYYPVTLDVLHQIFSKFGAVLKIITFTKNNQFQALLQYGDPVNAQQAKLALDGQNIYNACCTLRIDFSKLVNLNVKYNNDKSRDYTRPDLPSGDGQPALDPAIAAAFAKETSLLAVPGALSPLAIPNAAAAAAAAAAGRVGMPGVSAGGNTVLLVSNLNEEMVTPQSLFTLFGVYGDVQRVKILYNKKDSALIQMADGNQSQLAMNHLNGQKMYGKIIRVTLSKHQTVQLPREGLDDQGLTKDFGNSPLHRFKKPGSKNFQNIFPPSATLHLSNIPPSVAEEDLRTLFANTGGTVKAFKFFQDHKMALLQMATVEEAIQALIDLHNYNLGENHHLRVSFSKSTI
- NP40-soluble protein abundance (concentration: 0.1mM): 1.04 ± 0.021
- NP40-soluble protein abundance (concentration: 0.5mM): 0.985 ± 0.025
- NP40-soluble protein abundance (concentration: 1mM): 1.01 ± 0.014
- NP40-soluble protein abundance (concentration: 2mM): 0.989 ± 0.045
- NP40-soluble protein abundance (concentration: 4mM): 0.947 ± 0.051
- NP40-soluble protein abundance (concentration: 6mM): 0.955 ± 0.036
- NP40-soluble protein abundance (concentration: 8mM): 0.963 ± 0.029
- NP40-soluble protein abundance (concentration: 10mM): 0.906 ± 0.027
